# Data taken from PubChem BioAssay (EPA / NIEHS).
# Calls of active or inactive are those of the source. How the source made its calls: active means hit-call score of the fitted dose curve at least 0.9, where 1 is the maximum; inactive means score below 0.9.
# Key:
# Conditions in all cases: mRNA level, 48 h; actives raise or lower the signal
# [1] = read-out: catalase (CAT), CAT (gene 847); assay: LTEA_HepaRG_CAT: Life Technologies and Expression Analysis (LTEA) Assay for catalase (CAT) using HepaRG (AID 2283452)
# Method in brief: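 HepaRG cells in serum-free induction medium, 0.5% DMSO vehicle, exposed 48 h in duplicate over 8 half-log concentrations from 100 uM. CAT mRNA measured by qRT-PCR, normalized to ACTB, GAPDH, POLR2A; bidirectional fit versus DMSO.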
# [2] = read-out: flavin-containing dimethylaniline monooxygenases 3 (FMO3), FMO3 (gene 2328); assay: LTEA_HepaRG_FMO3: Life Technologies and Expression Analysis (LTEA) Assay for flavin-containing dimethylaniline monooxygenases 3 (FMO3) using HepaRG (AID 2283453)
# Method in brief: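 Differentiated HepaRG cells in serum-free induction medium, exposed 48 h in duplicate to 8 half-log concentrations up to 100 uM in 0.5% DMSO. FMO3 mRNA by qRT-PCR, normalized to ACTB, GAPDH, POLR2A; bidirectional fit vs DMSO.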
# [3] = read-out: Cytochrome P450 (CYP1A1), CYP1A1 (gene 1543); assay: LTEA_HepaRG_CYP1A1: Life Technologies and Expression Analysis (LTEA) Assay for Cytochrome P450 (CYP1A1) using HepaRG (AID 2283454)
# Method in brief: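 CYP1A1 transcript levels measured by Fluidigm qRT-PCR against three housekeeping genes, 48 h after chemical dosing of human HepaRG cells (highest concentration 100 uM, half-log steps, 0.5% DMSO vehicle). Gain or loss of signal fitted relative to DMSO.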
# [4] = read-out: CFLAR gene, CFLAR (gene 8837); assay: LTEA_HepaRG_CFLAR: Life Technologies and Expression Analysis (LTEA) Assay for CFLAR gene using HepaRG (AID 2283455)
# Method in brief: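 Differentiated HepaRG cells in serum-free induction medium were exposed 48 h in duplicate to eight half-log concentrations up to 100 uM in 0.5% DMSO; mRNA measured by TaqMan qRT-PCR, normalized to ACTB, GAPDH, POLR2A; bidirectional fitting versus DMSO.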
# [5] = read-out: Forkhead box O1 (FOXO1), FOXO1 (gene 2308); assay: LTEA_HepaRG_FOXO1: Life Technologies and Expression Analysis (LTEA) Assay for Forkhead box O1 (FOXO1) using HepaRG (AID 2283456)
# Method in brief: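 Differentiated HepaRG cells, in serum-free induction medium with 0.5% DMSO, exposed 48 h in duplicate to 8-point half-log series from 100 uM. FOXO1 mRNA measured by TaqMan qRT-PCR, normalized to ACTB, GAPDH, POLR2A; bidirectional fit versus DMSO.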
# [6] = read-out: growth arrest and DNA damage 45 (GADD45A), GADD45A (gene 1647); assay: LTEA_HepaRG_GADD45A: Life Technologies and Expression Analysis (LTEA) Assay for growth arrest and DNA damage 45 (GADD45A) using HepaRG (AID 2283458)
# Method in brief: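 Differentiated HepaRG cells exposed 48 h in serum-free induction medium to 8 concentrations, top 100 uM in half-log steps, 0.5% DMSO. GADD45A mRNA quantified by qRT-PCR, normalized to ACTB, GAPDH and POLR2A; bidirectional fit versus DMSO.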
# [7] = read-out: Forkhead box O3 (FOXO3), FOXO3 (gene 2309); assay: LTEA_HepaRG_FOXO3: Life Technologies and Expression Analysis (LTEA) Assay for Forkhead box O3 (FOXO3) using HepaRG (AID 2283459)
# Method in brief: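 Differentiated human HepaRG cells, 48 h post-plating, exposed in duplicate for 48 h in serum-free induction medium; 8-point half-log series from 100 uM in 0.5% DMSO. FOXO3 mRNA by TaqMan qRT-PCR, normalized to ACTB/GAPDH/POLR2A; bidirectional fit versus DMSO.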
# [8] = read-out: ABC Transporter (ABCB1), ABCB1 (gene 5243); assay: LTEA_HepaRG_ABCB1: Life Technologies and Expression Analysis (LTEA) Assay for ABC Transporter (ABCB1) using HepaRG (AID 2283460)
# Method in brief: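 HepaRG cells exposed in duplicate for 48 h in serum-free induction medium to eight half-log concentrations up to 100 uM in 0.5% DMSO. ABCB1 mRNA quantified by qRT-PCR, normalised to ACTB, GAPDH and POLR2A; fitted bidirectionally versus DMSO.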
# [9] = read-out: growth arrest and DNA damage 45 (GADD45B), GADD45B (gene 4616); assay: LTEA_HepaRG_GADD45B: Life Technologies and Expression Analysis (LTEA) Assay for growth arrest and DNA damage 45 (GADD45B) using HepaRG (AID 2283461)
# Method in brief: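 Transcript level quantified by Fluidigm TaqMan qRT-PCR with three housekeeping genes for normalization, analyzed for up- or down-regulation against 0.5% DMSO. HepaRG cultures dosed 48 h at eight half-log concentrations up to 100 uM, duplicates.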
# [10] = read-out: ABC Transporter (ABCC3), ABCC3 (gene 8714); assay: LTEA_HepaRG_ABCC3: Life Technologies and Expression Analysis (LTEA) Assay for ABC Transporter (ABCC3) using HepaRG (AID 2283462)
# Method in brief: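 Transcript level by TaqMan qRT-PCR, normalised to three housekeeping genes, fitted in both directions relative to vehicle. Chemicals tested in duplicate at eight half-log concentrations up to 100 uM for 48 h on HepaRG cells (0.5% DMSO).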
# [11] = read-out: ABC Transporter (ABCB11), ABCB11 (gene 8647); assay: LTEA_HepaRG_ABCB11: Life Technologies and Expression Analysis (LTEA) Assay for ABC Transporter (ABCB11) using HepaRG (AID 2283463)
# Method in brief: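 Differentiated human HepaRG cells in serum-free induction medium, dosed in duplicate for 48 h. Eight-point half-log series from 100 uM in 0.5% DMSO; ABCB11 mRNA by qRT-PCR, normalized to ACTB, GAPDH, POLR2A, fitted bidirectionally versus DMSO.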
# [12] = read-out: ABC Transporter (ABCC2), ABCC2 (gene 1244); assay: LTEA_HepaRG_ABCC2: Life Technologies and Expression Analysis (LTEA) Assay for ABC Transporter (ABCC2) using HepaRG (AID 2283464)
# Method in brief: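 Endpoint is ABCC2 transcript level from qRT-PCR, normalized to three housekeeping genes and fitted bidirectionally relative to DMSO. Human HepaRG cells received test chemical for 48 h at up to 100 uM (8 points, half-log steps, 0.5% DMSO), duplicate wells.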
# [13] = read-out: Broad substrate specificity ATP-binding cassette transporter ABCG2 (Homo sapiens) (UniProt Q9UNQ0); assay: LTEA_HepaRG_ABCG2: Life Technologies and Expression Analysis (LTEA) Assay for ABC Transporter (ABCG2) using HepaRG (AID 2283465)
# Method in brief: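 Differentiated HepaRG cells were exposed for 48 h in serum-free induction medium to 8 half-log concentrations, top 100 uM, in 0.5% DMSO. ABCG2 mRNA was measured by qRT-PCR, normalized to ACTB, GAPDH and POLR2A, with bidirectional fitting versus DMSO.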
# [14] = read-out: ATP-citrate lyase (ACLY), ACLY (gene 47); assay: LTEA_HepaRG_ACLY: Life Technologies and Expression Analysis (LTEA) Assay for ATP-citrate lyase (ACLY) using HepaRG (AID 2283466)
# Method in brief: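 Differentiated HepaRG cells exposed 48 h in serum-free induction medium to eight half-log concentrations up to 100 uM in 0.5% DMSO, duplicates. Transcript measured by Fluidigm TaqMan qRT-PCR, normalized to ACTB, GAPDH, POLR2A; bidirectional fit versus DMSO.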
# [15] = read-out: Peroxisomal acyl-coenzyme A oxidase 1 (ACOX1) gene, ACOX1 (gene 51); assay: LTEA_HepaRG_ACOX1: Life Technologies and Expression Analysis (LTEA) Assay for Peroxisomal acyl-coenzyme A oxidase 1 (ACOX1) gene using HepaRG (AID 2283467)
# Method in brief: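 HepaRG cells, plated 48 h then switched to serum-free induction medium, were exposed in duplicate for 48 h to 8-point half-log concentrations up to 100 uM in 0.5% DMSO. ACOX1 mRNA was measured by qRT-PCR, normalized to ACTB/GAPDH/POLR2A, and fitted bidirectionally versus DMSO.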
# [16] = read-out: Alkaline Phosphatase, Placental (ALPP) gene, ALPP (gene 250); assay: LTEA_HepaRG_ALPP: Life Technologies and Expression Analysis (LTEA) Assay for Alkaline Phosphatase, Placental (ALPP) gene using HepaRG (AID 2283468)
# Method in brief: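 ALPP transcript level, measured by qRT-PCR and normalized to three housekeeping genes (ACTB, GAPDH, POLR2A), after 48 h dosing of differentiated HepaRG in serum-free induction medium. Top concentration 100 uM with half-log dilutions (8 points, 0.5% DMSO, duplicates); bidirectional fitting relative to DMSO.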
# [17] = read-out: Bcl-2 (BAD) gene, BAD (gene 572); assay: LTEA_HepaRG_BAD: Life Technologies and Expression Analysis (LTEA) Assay for Bcl-2 (BAD) gene using HepaRG (AID 2283469)
# Method in brief: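 Differentiated HepaRG cells were exposed in duplicate in 0.5% DMSO for 48 h to eight-point half-log concentrations up to 100 uM. BAD mRNA was measured by Fluidigm TaqMan qRT-PCR, normalized to ACTB, GAPDH and POLR2A, and fitted bidirectionally against DMSO.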
# [18] = read-out: Bcl-2 (BAX) gene, BAX (gene 581); assay: LTEA_HepaRG_BAX: Life Technologies and Expression Analysis (LTEA) Assay for Bcl-2 (BAX) gene using HepaRG (AID 2283470)
# Method in brief: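 Differentiated HepaRG cells exposed 48 h in serum-free induction medium, eight half-log concentrations from 100 uM, in duplicate, 0.5% DMSO vehicle. BAX mRNA by TaqMan qRT-PCR, normalised to ACTB, GAPDH and POLR2A.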
# [19] = read-out: adenosine kinase (ADK) gene, ADK (gene 132); assay: LTEA_HepaRG_ADK: Life Technologies and Expression Analysis (LTEA) Assay for adenosine kinase (ADK) gene using HepaRG (AID 2283471)
# Method in brief: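 Read-out is ADK transcript level measured by qRT-PCR and normalised to three housekeeping genes. Cells are human HepaRG, dosed for 48 h at up to 100 uM in 0.5% DMSO. Gain or loss of signal is fitted against DMSO controls.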
# Broad substrate specificity ATP-binding cassette transporter ABCG2 (Homo sapiens), sequence (Q9UNQ0 whole entry, looked up): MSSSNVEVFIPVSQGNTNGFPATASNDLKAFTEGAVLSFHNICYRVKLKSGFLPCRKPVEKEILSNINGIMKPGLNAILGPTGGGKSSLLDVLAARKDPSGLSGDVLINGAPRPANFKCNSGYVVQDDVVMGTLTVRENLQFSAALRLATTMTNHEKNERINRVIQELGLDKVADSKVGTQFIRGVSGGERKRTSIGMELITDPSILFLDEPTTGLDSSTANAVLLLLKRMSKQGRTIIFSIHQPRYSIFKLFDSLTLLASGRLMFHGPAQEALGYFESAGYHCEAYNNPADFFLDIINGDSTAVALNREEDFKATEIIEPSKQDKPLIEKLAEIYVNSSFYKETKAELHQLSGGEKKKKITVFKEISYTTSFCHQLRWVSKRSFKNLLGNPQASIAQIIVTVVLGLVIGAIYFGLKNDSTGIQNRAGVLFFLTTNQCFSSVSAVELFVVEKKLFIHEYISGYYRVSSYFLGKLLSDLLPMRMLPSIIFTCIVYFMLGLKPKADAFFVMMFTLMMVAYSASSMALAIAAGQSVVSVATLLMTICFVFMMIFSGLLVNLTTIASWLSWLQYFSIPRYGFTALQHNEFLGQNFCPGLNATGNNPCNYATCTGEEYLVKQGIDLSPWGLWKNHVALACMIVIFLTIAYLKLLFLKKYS
smiles,measurement,setting,value
CCN(CC)CCO,outcome,[1],inactive
same,outcome,[2],inactive
same,outcome,[3],inactive
same,outcome,[4],inactive
same,outcome,[5],inactive
same,outcome,[6],inactive
same,outcome,[7],inactive
same,outcome,[8],inactive
same,outcome,[9],inactive
same,outcome,[10],inactive
same,outcome,[11],inactive
same,outcome,[12],inactive
same,outcome,[13],inactive
same,outcome,[14],inactive
same,outcome,[15],inactive
same,outcome,[16],inactive
same,outcome,[17],inactive
same,outcome,[18],inactive
same,outcome,[19],inactive
CCN(CC)N=O,outcome,[1],inactive
same,outcome,[2],inactive
same,AC50,[3],76.5 µM (active)
same,outcome,[4],inactive
same,outcome,[5],inactive
same,outcome,[6],inactive
same,outcome,[7],inactive
same,outcome,[8],inactive
same,outcome,[9],inactive
same,outcome,[10],inactive
same,outcome,[11],inactive
same,outcome,[12],inactive
same,outcome,[13],inactive
same,outcome,[14],inactive
same,outcome,[15],inactive
same,outcome,[16],inactive
same,outcome,[17],inactive
same,outcome,[18],inactive
same,outcome,[19],inactive
O=C1CCCO1,outcome,[1],inactive
same,outcome,[2],inactive
same,outcome,[3],inactive
same,outcome,[4],inactive
same,outcome,[5],inactive
same,AC50,[6],50 µM (active)
same,outcome,[7],inactive
same,AC50,[8],9.92 µM (active)
same,outcome,[9],inactive
same,outcome,[10],inactive
same,outcome,[11],inactive
same,outcome,[12],inactive
same,outcome,[13],inactive
same,outcome,[14],inactive
same,outcome,[15],inactive
same,outcome,[16],inactive
same,outcome,[17],inactive
same,outcome,[18],inactive
same,AC50,[19],50 µM (active)
CCOc1cccc(C2(N3CCN(c4ccccc4)CC3)CCC(C)CC2)c1 (centres undefined),outcome,[1],inactive
same,outcome,[2],inactive
same,AC50,[3],35.9 µM (active)
same,outcome,[4],inactive
same,outcome,[5],inactive
same,outcome,[6],inactive
same,outcome,[7],inactive
same,outcome,[8],inactive
same,outcome,[9],inactive
same,outcome,[10],inactive
same,outcome,[11],inactive
same,outcome,[12],inactive
same,outcome,[13],inactive
same,outcome,[14],inactive
same,outcome,[15],inactive
same,outcome,[16],inactive
same,outcome,[17],inactive
same,outcome,[18],inactive
same,outcome,[19],inactive
OCCCl,outcome,[1],inactive
same,outcome,[2],inactive
same,outcome,[3],inactive
same,outcome,[4],inactive
same,outcome,[5],inactive
same,outcome,[6],inactive
same,outcome,[7],inactive
same,outcome,[8],inactive
same,outcome,[9],inactive
same,outcome,[10],inactive
same,outcome,[11],inactive
same,outcome,[12],inactive
same,outcome,[13],inactive
same,outcome,[14],inactive
same,outcome,[15],inactive
same,outcome,[16],inactive
same,outcome,[17],inactive
same,outcome,[18],inactive
same,outcome,[19],inactive
O=Cc1ccco1,outcome,[1],inactive
same,outcome,[2],inactive
same,AC50,[3],50 µM (active)
same,outcome,[4],inactive
same,outcome,[5],inactive
same,outcome,[6],inactive
same,outcome,[7],inactive
same,outcome,[8],inactive
same,outcome,[9],inactive
same,outcome,[10],inactive
same,outcome,[11],inactive
same,outcome,[12],inactive
same,outcome,[13],inactive
same,outcome,[14],inactive
same,outcome,[15],inactive
same,outcome,[16],inactive
same,outcome,[17],inactive
same,outcome,[18],inactive
same,outcome,[19],inactive
